# Cycloheximide cs: counter-screen hit for Shiga toxin inhibitors, cycloheximide; max response, %; actives 12% (n = 300,000); cell reporter, cycloheximide protein synthesis inhibition counterscreen; AID 2314; in the data active = max response mostly above about 13%, no sharp cut-off; inactive = mostly below about 14%; also: read at 38.3 µM for the half of the compounds with a filed dose; 0% is about no effect
# Shiga toxin inh: blocks Shiga toxin action in Vero cells. Vero cells, Shiga toxin protein synthesis inhibition reporter. inhibition, % at 38.7 µM. actives 9.2% (n = 290,000); in the data active = inhibition mostly above about 28%, no sharp cut-off; inactive = mostly below about 43%; also: 0% is about no effect
# HCV inhibitor: inhibitors of hepatitis C virus infection; Huh7.5.1 HCVcc-Cre infection, luciferase reporter, 44 h; Potency, µM (series often up to 41.8 µM), for the others: at the highest dose activity change, negative = inhibition, usual class: inhibitors; actives 3.4% (n = 340,000); AID 651820; also: potency is read from the fitted curve at half-maximal effect; % is scaled to controls: 0 for no effect and ±100 for the full control effect
#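 HCVcc-Cre virus at an moi near 0.5 was added right after compound to cells cultured 4 h from seeding (1,000 cells/well). Luciferase activity was determined 44 h later, 15 min after substrate addition at RT.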
# Pf growth 96h: P. falciparum growth inhibition at 96 hours | P. falciparum luciferase reporter growth, 96 h | Potency, µM (doses to about 28.7 µM), inactives show at the top dose activity change, negative = inhibition, most hits filed as inhibitors | actives 6.9% (n = 320,000); also: potency is read from the fitted curve at half-maximal effect; % is scaled to controls: 0 for no effect and ±100 for the full control effect
#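 96 h incubation, 37 C, 5% CO2, of luciferase-reporter P. falciparum-infected RBCs (2% hematocrit, 0.05% parasitemia final) with test compounds; endpoint luminescence.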
# AMA1-RON2 inh: AMA1-RON2 (P. falciparum) interaction inhibition; AID 720542; actives 0.2% (n = 360,000); Potency, µM (highest dose often 58.2 µM), without a hit: at the top dose activity change, negative = inhibition, most hits filed as inhibitors; AlphaScreen AMA1-biotinylated RON2 peptide binding;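 also: potency is read from the fitted curve at half-maximal effect; 0% = vehicle wells and -100% = peptide control; nearly all actives have a fitted effect of over 45% in size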
#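 AMA1 (3D7) with his tag at 25 nM final met compounds first, then biotinylated RON2 peptide at 25 nM; detection used donor plus acceptor beads, 10 µg/mL apiece, read by AlphaScreen after 30 min at room temperature.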
# Pf growth 48h: inhibits P. falciparum growth in the first generation, 48 h; Potency, µM (series often up to 28.7 µM), without a hit: at the highest dose activity change, negative = inhibition, usual class: inhibitors; actives 5.9% (n = 310,000); AID 504832; P. falciparum luciferase growth in erythrocytes, 48 h; also: potency is read from the fitted curve at half-maximal effect; % is scaled to controls: 0 for no effect and ±100 for the full control effect
#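 Luciferase-expressing parasites in RBCs, 2% Hct / 0.1% parasitemia final; RPMI 1640 + 0.5% Albumax; 37 C, 5% CO2, one generation; luminescence read-out, lower signal = inhibition.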
# Active calls of the source: *; i = inactive; ? = inconclusive; · = no result shown; [ ] = another dose, or the depositor's remark. The list is not random: actives were taken first. Their share in the collection is about 21%. Unless noted, calls follow the shape of the dose curve; as a rule, active = well fitted curve in the direction sought with a large enough effect; inconclusive = small, poorly fitted or top-dose-only effect, or another doubt; inactive = no such curve, though single readings can be large; an effect the other way counts as inactive or inconclusive.
SMILES,Cycloheximide cs,Shiga toxin inh,HCV inhibitor,Pf growth 96h,AMA1-RON2 inh,Pf growth 48h
O=C(Oc1cccc2c(O)cccc12)c1ccco1,·,·,3%,·,16%,·
COc1ccc(-c2ccccc2)cc1NC(=O)C1(C)CCN1C(=O)C(C)C (stereo unspecified),·,·,·,·,10%,·
O=C(c1cc(F)ccc1F)C1CCCN(C(=O)CCN2CCCCO2)C1 (stereo unspecified),17*,23,-4%,?,17%,25%
CCOC(=O)N1CCN(S(=O)(=O)c2ccc(C(=O)Nc3ccc4c(c3)C(=O)NC4=O)cc2)CC1,-4,16,4%,-5%,-1%,-1%
COc1ccc(NC(=O)c2cc(-c3ccccn3)nc3ccccc23)c(OC)c1,·,·,?,·,-20%,·
Oc1[nH]c2ccccc2c1C=Nc1ccc2c(c1)OCCO2,32*,53,?,-1%,-6%,21%
COc1ccc(CCNC(=O)CCN2C(=O)COc3ccccc32)cc1OC,-1,3,-1%,28%,1%,-1%
CCN(CC)C(=O)[C@H]1CC(CC(=O)NCc2cccc(C(F)(F)F)c2)C(=O)N2CCc3c([nH]c4ccc(OC)cc34)[C@]12C (stereo partly specified),·,·,?,·,-18%,·
CCOC(=O)N1CCN(Cc2ccccn2)CC1,2,-4,0%,-3%,13%,1%
Cc1cc(C(=O)N2CCC2(C)C(=O)NCc2cccc3ccccc23)nn1C (stereo unspecified),·,·,·,·,7%,·
COc1ccc(CCNC(=O)CCS(=O)(=O)c2ccc3c(c2)oc(=O)n3C)cc1OC,-2,-5,2%,4.1µM*,13%,?
Cc1ccc(-c2noc(-c3ccccc3F)n2)cc1,27*,108*,-12%,49%,45%,216%
Cc1ccc2[nH]c(=O)c(CN(Cc3ccc4c(c3)OCO4)Cc3nnnn3Cc3ccco3)cc2c1,-3,-14,?,·,-25%,?
CCO[C@H]1OC(C(=O)NC2CC2)=C[C@@H](c2csc3ccccc23)[C@@H]1CCCO,-2,-14,25%,0.19µM*,-1%,?
Cc1cccc(C(=O)OCC(=O)NC2CC2)c1O,·,·,3%,·,0%,·
Cn1c(NCCCN2CCOCC2)nc2c1c(=O)n(Cc1ccc(Cl)cc1)c(=O)n2C,1,-6,?,2%[5.75 µM],-3%,?
O=C(N/N=C/c1ccccc1OCc1ccccc1)c1cccnc1,13*,8,1%,44%,7%,3%
COc1cccc(C(NC(C)=O)c2nc(-c3ccc(OC)nc3)cs2)c1 (stereo unspecified),·,·,·,·,-1%,·
O=C(COC(=O)c1ccccc1Cc1ccccc1)NC1CCS(=O)(=O)C1 (stereo unspecified),-1,1,-11%,0%,-12%,4%
CSc1ccccc1C(=O)C1CCCN(C(=O)CCN2CCCO2)C1 (stereo unspecified),2,9,2%,5.2µM*,1%,37%
C=CCNC(=S)Nc1cccc(NC(=S)NCC=C)c1,1,-10,4%,?,41%,13µM*
COc1ccccc1OCCn1c(=O)n(C)c2ccccc21,21*,28*,-7%,16%,2%,22%
CCNC(=S)N/N=C/c1c(Cl)cccc1Cl,-3,-12,-16%,?,64%,0%
Nc1ccccc1-c1nnc(-c2ccc(-c3ccccc3)cc2)o1,47*,43*,-19%,-52%,12%,·
CCN(CC)S(=O)(=O)c1ccc(O)c(NC(=O)c2cc(-c3cc(OC)c(OC)c(OC)c3)nc3ccccc23)c1,4,-1,?,1.2µM*,?,?
SMILES,Cycloheximide cs,Shiga toxin inh,HCV inhibitor,Pf growth 96h,AMA1-RON2 inh,Pf growth 48h
COc1ccc(OC)c(C2C(C#N)=C(N)Oc3c2c(C)nn3-c2ccc(C)cc2)c1 (stereo unspecified),-4,-6,-6%,21%,-1%,3%
c1ccc2sc(NC3=NCCN3)nc2c1,30*,65*,30%,41%,-1%,76%
CCC(=O)N1CCc2cc(S(=O)(=O)NCCC(=O)N3CCN(c4cccc(C)c4)C(C)C3)ccc21 (stereo unspecified),4,-12,14µM*,-27%,0%,-14%
CC(C)c1ccc(OCC(=O)NNC(=O)c2cnccn2)cc1,3,24,29%,10µM*,71%,?
CC(C)(C)c1cc(NCCCn2ccnc2)n2ncc(-c3ccccc3)c2n1,37*,67*,?,?,52%,?
Cc1c(C)n2c(SCC(=O)NCc3ccc4c(c3)OCO4)nnc2[nH]c1=O,·,·,19%,?,3%,?
O=C(CSc1nc(=O)n(Cc2ccccn2)c2c1CCC2)Nc1ccccc1,-1,4,·,·,·,·
COC(=O)Cn1cnc2c(Cl)nc(F)nc21,·,·,5.6µM*,·,5%,·
COc1ccccc1CCNC(=O)c1nccnc1C(=O)O,-3,-8,22%,17%,-3%,2%
CCOc1cc(CN2CCCC(N3CCN(c4ccc(F)cc4)CC3)C2)ccc1OC (stereo unspecified),6,-6,0%,-35%,28%,1µM*
COCCn1c(C)cc(C(=O)COC(=O)CNC(=O)c2ccccc2)c1C,61*,99*,8%,60%,-20%,71%
CCOC(=O)N1CCN(c2ccncc2S(=O)(=O)N2CCCCC2)CC1,-3,-8,20%,-19%,28%,-30%
CCNC(=O)C1CCCN1S(=O)(=O)c1ccc2ccccc2c1 (stereo unspecified),4,-6,-4%,-10%,33%,8%
COC(=O)NCC(c1cccnc1)N1CCOCC1 (stereo unspecified),-1,-9,-1%,40%,-8%,32%
O=C(O)c1ccc(CN2C(=O)c3ccc(C(=O)O)cc3C2=O)cc1,11,-9,16%,46%,-8%,22%
COc1cccc(NC(=O)CN(C)C(=O)c2oc3c(ccc4ccccc43)c2C)c1,·,·,0%,0.23µM*,-13%,0.26µM*
CC1(c2ccccc2)NC(=O)N(CC(=O)Nc2nnc(C3CC3)s2)C1=O (stereo unspecified),-4,-5,24%,22%,14%,-12%
O=C1c2ccccc2C(=O)N1CCOc1cccc(Br)c1,28*,52*,·,42%,20%,33%
OC(c1ccc(F)c(F)c1)c1ncc(-c2ccc(F)cc2)[nH]1 (stereo unspecified),·,·,·,·,-26%,·
CCc1sc(C(=O)Nc2ncccc2O)cc1C,36*,46*,-4%,123%,41%,118%
CC1CC(C)CN(CCCNS(=O)(=O)c2ccc3c(c2)oc(=O)n3C)C1 (stereo unspecified),-3,-6,?,10µM*,19%,-2%

# High-throughput results: PubChem, National Center for Advancing Translational Sciences (NCATS)
